GRK2 aptamer HTS: compounds blocking aptamer binding on GRK2 – biochemical, human GRK2, bead flow cytometry, HTS, primary screen; Beta-adrenergic receptor kinase 1 (Homo sapiens), P25098; inhibition of aptamer binding, % at 10 µM; 330,000 tested, 0.59% active; AID 488847, 2010; FAM-aptamer displacement from GRK2;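 active = inhibition of aptamer binding above 40%, roughly 3 SD of noise, on plates passing a quality check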;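 also: median bead fluorescence of bound FAM aptamer so fluorescent compounds give negative values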
Target sequence (P25098 whole entry, looked up): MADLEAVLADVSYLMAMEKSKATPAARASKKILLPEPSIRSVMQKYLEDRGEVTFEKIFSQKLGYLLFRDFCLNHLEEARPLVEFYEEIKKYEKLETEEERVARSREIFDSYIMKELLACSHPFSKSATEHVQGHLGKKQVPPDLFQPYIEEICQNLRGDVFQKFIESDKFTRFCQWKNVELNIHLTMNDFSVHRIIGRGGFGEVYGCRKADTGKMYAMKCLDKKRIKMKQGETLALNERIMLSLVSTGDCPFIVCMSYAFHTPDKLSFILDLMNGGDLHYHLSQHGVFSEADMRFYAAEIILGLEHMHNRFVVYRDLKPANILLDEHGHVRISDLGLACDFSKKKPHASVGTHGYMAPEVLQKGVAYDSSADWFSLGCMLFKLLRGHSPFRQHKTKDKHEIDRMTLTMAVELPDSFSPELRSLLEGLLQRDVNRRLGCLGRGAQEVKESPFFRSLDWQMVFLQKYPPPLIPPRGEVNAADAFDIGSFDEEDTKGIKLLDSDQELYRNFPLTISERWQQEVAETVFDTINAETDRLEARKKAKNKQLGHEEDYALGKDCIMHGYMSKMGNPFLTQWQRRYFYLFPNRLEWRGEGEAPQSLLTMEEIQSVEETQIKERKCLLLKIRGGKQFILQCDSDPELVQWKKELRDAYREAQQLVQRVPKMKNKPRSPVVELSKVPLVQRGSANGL
MEKK2mut PB1 HTS: MEK5 binding signal on mutant MEKK2 PB1, primary screen, biochemical, multiplex bead flow cytometry, Alexa488-MEK5 | AID 1530, 2009 | 290,000 tested, 0.35% active | Alexa488-MEK5 binding to MEKK2 mutant | percent response, % at 10 µM; in the data active = percent response above about 24%, passing the limit was not always enough
MEKK2 WT-MEK5: modulators of MEK5 binding to wildtype MEKK2, primary screen, biochemical, multiplex bead flow cytometry, Alexa488-MEK5; Mitogen-activated protein kinase kinase kinase 2 (Homo sapiens), Q9Y2U5; Alexa488-MEK5 binding to MEKK2 WT; actives lie on both sides; binding response (% of control), % at 10 µM; 290,000 tested, 1.1% active; in the data active = binding response below about 67% or above about 130%
MEKK3 PB1 HTS: modulators of MEKK3-MEK5 PB1 binding, primary screen, biochemical, wildtype MEKK3, multiplex bead flow cytometry, Alexa488-MEK5; bead-based flow cytometry, Alexa488-MEK5 binding to MEKK3; actives lie on both sides; 0 = blocked by unlabeled MEK5, 100 = vehicle; binding response (% of control), % at 10 µM; 290,000 tested, 1.4% active; AID 1529, 2009;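 active = binding response more than 3 SD above or below the average of its plate-row segment, actives on both sides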;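 also: Alexa488 bead fluorescence after subtracting the streptavidin-only scavenger bead signal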
MEKK2wt confirm: modulators of MEK5 binding to wildtype MEKK2, confirmation, biochemical, single concentration, multiplex bead flow cytometry. shares compounds with MEKK3 PB1 HTS. Alexa488-MEK5 binding to MEKK2 WT; actives lie on both sides. binding response (% of control), % at 10 µM. 5,900 tested, 2.4% active. AID 1892, 2009; in the data active = binding response below about 16% or above about 210%; inactive = in between
MEKK2mut-MEK5: mutant MEKK2 PB1-MEK5 binding signal retest – biochemical, single concentration, multiplex bead flow cytometry, confirmation. shares compounds with MEKK3 PB1 HTS. Alexa488-MEK5 binding to MEKK2 mutant. percent response, % at 10 µM. 5,900 tested, 2% active; in the data active = percent response mostly above about 71%, no sharp cut-off; inactive = mostly below about 38%;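 also: higher means compound restores mutant binding toward wildtype level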
MEKK3-MEK5 inh: MEKK3 wild-type PB1 binding to MEK5, inhibitors, confirmation, biochemical, bead multiplex flow cytometry, single concentration, wildtype. shares compounds with MEKK3 PB1 HTS. 5,900 tested, 1.8% active. Alexa488-MEK5 binding to MEKK3; hits give low values. binding response (% of control), % at 10 µM;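 active = binding response below 72% of control, or above a set upper limit, though filed actives all read lower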;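 also: lower values mean stronger disruption of MEK5 binding to MEKK3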
Of the large screens only hits and unclear results are named; the others gave an inactive call (follow-up assays come after a bar, where shown); [ ] = dose if it differs, or a comment. Shown are actives, neighbours in structure and some others; about 2.5% of the full set was active somewhere.

Cc1ccc(S(=O)(=O)N2CCOCC2)cc1NC(=O)COC(=O)C1COc2ccccc2O1 (stereo not drawn)	MEKK3 PB1 HTS 144 | MEKK2wt confirm inactive | MEKK2mut-MEK5 inactive | MEKK3-MEK5 inh inactive
O=C(Nc1nc2ccsc2c(=O)s1)C1CCC1	MEKK3 PB1 HTS 129 | MEKK2wt confirm inactive | MEKK2mut-MEK5 inactive | MEKK3-MEK5 inh inactive
Cc1ccc(N2CC(C(=O)N/N=C/c3sccc3C)CC2=O)cc1 (stereo not drawn)	MEKK3 PB1 HTS 135 | MEKK2wt confirm inactive | MEKK2mut-MEK5 inactive | MEKK3-MEK5 inh inactive
Cc1ccc(-n2nnnc2SCC(=O)NC2CCCc3ccccc32)cc1 (stereo not drawn)	MEKK3 PB1 HTS 140 | MEKK2wt confirm inactive | MEKK2mut-MEK5 inactive | MEKK3-MEK5 inh inactive
CCCc1c(OCCCOc2ccc(OCC(=O)O)cc2)ccc(C(C)=O)c1O	none (no result: MEKK2mut PB1 HTS, MEKK2 WT-MEK5, MEKK3 PB1 HTS)
S=c1[nH]nc(-c2cccnc2)n1-c1ccccc1	MEKK3 PB1 HTS 80[inhibitor] | MEKK2wt confirm inactive | MEKK2mut-MEK5 inactive | MEKK3-MEK5 inh inactive
Cc1ccc(NC(=O)CNC(=O)c2ccc(C)o2)cc1	MEKK2 WT-MEK5 46[inhibitor], MEKK3 PB1 HTS 29[inhibitor] | MEKK2wt confirm inactive | MEKK2mut-MEK5 inactive | MEKK3-MEK5 inh inactive
COc1ccccc1NC(=O)C(C)OC(=O)CC1CCCCC1 (stereo not drawn)	none (no result: MEKK2mut PB1 HTS, MEKK2 WT-MEK5, MEKK3 PB1 HTS)
CC(OC(=O)C1CCC1)C(=O)Nc1cc(Cl)cc(Cl)c1 (stereo not drawn)	none (no result: MEKK2mut PB1 HTS, MEKK2 WT-MEK5, MEKK3 PB1 HTS)
COC(=O)c1c(NC(=O)c2cccnc2)sc(C(=O)N(C)C)c1C	MEKK3 PB1 HTS 162 | MEKK2wt confirm inactive | MEKK2mut-MEK5 inactive | MEKK3-MEK5 inh inactive
COc1ccc(N2C(=O)/C(=C/c3cccs3)NC2=S)cc1	MEKK3 PB1 HTS 141 | MEKK2wt confirm inactive | MEKK2mut-MEK5 inactive | MEKK3-MEK5 inh inactive
COc1ccc(OCCC(=O)N2CCN(C)CC2)cc1	MEKK2mut PB1 HTS 25 | MEKK2wt confirm inactive | MEKK2mut-MEK5 inactive | MEKK3-MEK5 inh inactive
O=C(COc1ccc(C2SCCS2)cc1)Nc1ccc(Cl)cc1	MEKK3 PB1 HTS 72[inhibitor] | MEKK2wt confirm inactive | MEKK2mut-MEK5 inactive | MEKK3-MEK5 inh inactive
COc1ccccc1C1CC(c2ccccc2)Nc2ncnn21 (stereo not drawn)	MEKK3 PB1 HTS 80[inhibitor] | MEKK2wt confirm inactive | MEKK2mut-MEK5 inactive | MEKK3-MEK5 inh inactive
COc1ccccc1N(CC(=O)NCC1CCCO1)C(=O)CNS(=O)(=O)c1ccc(Cl)cc1 (stereo not drawn)	MEKK3 PB1 HTS 128.0 | MEKK2wt confirm inactive | MEKK2mut-MEK5 inactive | MEKK3-MEK5 inh inactive
O=C(/C=C/c1ccccc1)Nc1cc(S(=O)(=O)N2CCOCC2)ccc1N1CCCC1	MEKK3 PB1 HTS 142 | MEKK2wt confirm inactive | MEKK2mut-MEK5 inactive | MEKK3-MEK5 inh inactive
CCCCOc1ccc(CONS(=O)(=O)c2ccc(NC(C)=O)cc2)cc1Cl	MEKK3 PB1 HTS 160 | MEKK2wt confirm inactive | MEKK2mut-MEK5 inactive | MEKK3-MEK5 inh inactive
COc1ccc([N+](=O)[O-])cc1NC(=O)CSc1nncn1-c1ccccc1	MEKK2mut PB1 HTS 55 | MEKK2wt confirm inactive | MEKK2mut-MEK5 inactive | MEKK3-MEK5 inh inactive
CN(C(=O)COC(=O)Cc1c(F)cccc1Cl)c1c(N)n(Cc2ccccc2)c(=O)[nH]c1=O	none (no result: MEKK2mut PB1 HTS, MEKK2 WT-MEK5, MEKK3 PB1 HTS)
CS(=O)(=O)N(CC(=O)N1CCN(c2ccccc2F)CC1)C1CCCCC1	none
O=C(N/N=C/c1ccccc1)c1ccc(OCc2ccccc2)cc1	none
O=C(NC1CC1)C1CCN(Cc2cnn(-c3ccccc3)c2-n2cccc2)CC1	none
Cc1cccc(-n2c(SCC(=O)N3CCN(c4ccccn4)CC3)nnc2N2CCOCC2)c1	none (no result: MEKK2mut PB1 HTS, MEKK2 WT-MEK5, MEKK3 PB1 HTS)
COc1ccc(C(=NNc2ccccc2C(=O)O)c2ccc(OC)cc2)cc1	MEKK3 PB1 HTS 150 | MEKK2wt confirm inactive | MEKK2mut-MEK5 inactive | MEKK3-MEK5 inh inactive
COc1ccc(-c2cc(C(=O)OCC(=O)N(C)C3CCS(=O)(=O)C3)c3ccccc3n2)cc1OC (stereo not drawn)	none
Cc1cc2ncn(CCC(=O)NC3CCCC3)c2cc1C	none
CC(=O)c1sc(NC(=O)CCS(=O)(=O)c2ccc(Cl)cc2)nc1C	none (no result: MEKK2mut PB1 HTS, MEKK2 WT-MEK5, MEKK3 PB1 HTS)
Cn1c(=O)c(/C=C/c2ccc(F)cc2)nc2ccccc21	MEKK2 WT-MEK5 55[inhibitor] (no result: GRK2 aptamer HTS) | MEKK2wt confirm inactive | MEKK2mut-MEK5 inactive | MEKK3-MEK5 inh inactive
Oc1ccccc1CN1CCCN(Cc2ccccc2O)C1	MEKK3 PB1 HTS 124 | MEKK2wt confirm inactive | MEKK2mut-MEK5 inactive | MEKK3-MEK5 inh inactive
CN(C)/C=N/c1nc2nccc(-c3ccc(Cl)cc3)n2n1	none
COc1ccc(NC(=O)c2cc(C)nc3ccccc23)c(OC)c1	none
O=C(NC(=S)Nc1cc(C(F)(F)F)ccc1N1CCOCC1)c1ccco1	none
c1cc(CCCc2ccncc2)ccn1	none (no result: MEKK2mut PB1 HTS, MEKK2 WT-MEK5, MEKK3 PB1 HTS)
Cc1c(CN2CCC(CO)(CCOc3ccccc3)CC2)[nH]c2c(Cl)cccc12	MEKK2 WT-MEK5 240 | MEKK2wt confirm inactive | MEKK2mut-MEK5 inactive | MEKK3-MEK5 inh inactive
COC(=O)[C@H]1C[C@@H](c2ccccc2)[C@H](C)C1(C)C	none (no result: MEKK2mut PB1 HTS, MEKK2 WT-MEK5, MEKK3 PB1 HTS)
CCOc1cc(CNCc2ccncc2)cc(Br)c1OCc1ccc(F)cc1	MEKK2 WT-MEK5 142 | MEKK2wt confirm inactive | MEKK2mut-MEK5 inactive | MEKK3-MEK5 inh inactive
CN(c1ccccc1)c1cc(Br)nc(Br)c1	none (no result: MEKK2mut PB1 HTS, MEKK2 WT-MEK5, MEKK3 PB1 HTS)
COCCN1CCC(CNCc2cn(-c3cc(C)ccc3C)nc2-c2ccccc2)C1 (stereo not drawn)	MEKK2 WT-MEK5 163 | MEKK2wt confirm inactive | MEKK2mut-MEK5 inactive | MEKK3-MEK5 inh inactive
O=C(NNC(=O)c1cc(-c2ccncc2)nc2ccccc12)c1ccccc1O	none (no result: MEKK2mut PB1 HTS, MEKK2 WT-MEK5, MEKK3 PB1 HTS)
COC(=O)c1ccc(-n2nnnc2SCC(=O)Nc2cc(OC)ccc2OC)cc1	none
COc1ccc(-c2noc(-c3ccccc3C(=O)Nc3cccnc3)n2)cc1	MEKK2mut PB1 HTS 26 | MEKK2wt confirm inactive | MEKK2mut-MEK5 inactive | MEKK3-MEK5 inh inactive
O=C(NC(=S)Nc1ccc(CN2CCCCC2)cc1)c1cccc(OCc2ccccc2)c1	MEKK2mut PB1 HTS 63.0, MEKK2 WT-MEK5 220.0 | MEKK2wt confirm inactive | MEKK2mut-MEK5 inactive | MEKK3-MEK5 inh inactive

Source: PubChem BioAssay
